Results as given in PubChem BioAssay AID1671448 (Corson Lab, School of Medicine, Indiana University, 2021).
The campaign covered roughly 20,000 compounds. About 660 (3.3%) were called active. This is one part of a sample in which actives are shown more often than they occur.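 The calls were made as follows: active = enzyme reaction rate more than 3 SD below the solvent-only control wells on the same plate; inactive = the rest.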

These compounds were tested against Ferrochelatase, mitochondrial (Homo sapiens) (UniProt P22830) (assay: inhibitors of human ferrochelatase, primary screen, biochemical, purified FECH, Ni-mesoporphyrin absorbance (AID 1671448)). Conditions: Ni-mesoporphyrin absorbance 550 nm, screened at 10 µM (by protocol).
Chain of Ferrochelatase, mitochondrial (Homo sapiens) (P22830 whole entry, looked up): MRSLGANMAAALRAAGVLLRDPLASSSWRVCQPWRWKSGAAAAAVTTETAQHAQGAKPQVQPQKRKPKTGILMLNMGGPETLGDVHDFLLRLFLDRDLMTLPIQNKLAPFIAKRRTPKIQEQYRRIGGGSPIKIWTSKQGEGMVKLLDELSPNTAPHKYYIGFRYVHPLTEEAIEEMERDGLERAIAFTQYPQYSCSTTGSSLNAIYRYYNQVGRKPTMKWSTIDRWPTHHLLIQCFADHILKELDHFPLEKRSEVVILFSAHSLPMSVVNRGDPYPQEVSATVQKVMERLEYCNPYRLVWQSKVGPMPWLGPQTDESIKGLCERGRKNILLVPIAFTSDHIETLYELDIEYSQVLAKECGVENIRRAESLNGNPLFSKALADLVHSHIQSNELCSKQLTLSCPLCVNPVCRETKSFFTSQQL
In the case of `Cc1ccc(-c2cc(N3CCN(S(=O)(=O)c4ccccc4)CC3)ncn2)cc1`, the outcome is reported as “inactive”.
In the case of `c1ccc(C2CCN(CCn3ccnc3C3CC3)C2)cc1` (centres undefined), the outcome is reported as “inactive”.
In the case of `COc1ccc(C(=O)N2CCc3[nH]nc(-c4ccc(F)c(F)c4)c3C2)c(O)c1`, the outcome is reported as “inactive”.
With `CCc1cc(Sc2ccccc2NC(=O)Cc2ccccc2)n2nc(C)nc2n1` the outcome was “inactive”.
For `CCc1ccc(S(=O)(=O)Nc2ccc(Sc3c(CC)c(C)nc4ncnn34)cc2)cc1`, the outcome was “active”.
For `CNCc1cc(-c2ccc(C)c3ncccc23)ccc1OC`, the outcome was “inactive”.
`C=CCn1c(=O)c2cnc(-c3ccc(Cl)cc3)nc2n(C)c1=O` was tested, and the outcome was “active”.
`NC(=O)c1cccc(CC2CCN(C(=O)c3cnn4cccnc34)C2)c1` (centres undefined) was tested, and the outcome was “inactive”.
In the case of `CCOc1ccc(N(Cc2nc3nc(C)cc(C)n3n2)C(=O)c2ccco2)cc1`, the outcome is reported as “inactive”.
For `Cc1cccc(CN2CCCN(CC(=O)Nc3ccc(Cl)cc3)S2(=O)=O)c1`, the outcome was “inactive”.
With `CCn1c(=O)n(-c2ccc(C)c(C)c2)c2nc(-c3ccc(F)cc3F)nc(C(N)=O)c21` the outcome was “inactive”.
`O=C(CN1CCN(Cc2ccccc2Cl)S1(=O)=O)Nc1ccc2c(c1)OCCO2` was tested, and the outcome was “inactive”.
In the case of `C=CCn1c(=O)c2cnc(-c3ccc(OC)cc3)nc2n(C)c1=O`, the outcome is reported as “inactive”.
In the case of `Cc1ccc(OCC(=O)Nc2cc(C)nn2-c2ncnc3c2cnn3-c2cccc(C)c2C)cc1`, the outcome is reported as “inactive”.
`CCOc1ccc(N2CC(NC(=O)CC)CC2=O)cc1` (centres undefined) was tested, and the outcome was “inactive”.
For `COc1ccc(Nc2cc(C)nc(Nc3ccc(NC(=O)c4ccc(C)cc4)cc3)n2)cc1`, the outcome was “inactive”.
For `CCOC(=O)c1cccc(Nc2cc(-c3ccc(C)cc3)nc(C)n2)c1`, the outcome was “inactive”.
In the case of `O=S(=O)(NCCCc1nc2ccccc2o1)NCc1ccccc1`, the outcome is reported as “inactive”.
`CN(CCC1CCCCO1)C(=O)c1ccc(CSc2ncn[nH]2)o1` (centres undefined) was tested, and the outcome was “inactive”.
In the case of `COc1ccc(N2C(=O)CCS2(=O)=O)cc1S(=O)(=O)Nc1cc(Cl)ccc1C`, the outcome is reported as “inactive”.
In the case of `Cc1cccc(Cn2c(=O)c3cnc(-c4ccncc4)nc3n(C)c2=O)c1`, the outcome is reported as “inactive”.
`CCc1c(C)nc2ncnn2c1Sc1ccc(NC(=O)CC(C)C)cc1` was tested, and the outcome was “inactive”.
In the case of `O=C(NCc1ccccn1)C1CCN(c2ccc(-c3ccc(Br)s3)nn2)CC1`, the outcome is reported as “inactive”.
For `Cc1noc(C)c1CN(C)Cc1ccc(C2CCCO2)s1` (centres undefined), the outcome was “inactive”.
`Cc1ccc2nc(CNC(=O)Cc3ccc4c(c3)OCO4)[nH]c2c1` was tested, and the outcome was “inactive”.
In the case of `COC(=O)c1ccc(NC(=O)CN2CCN(Cc3ccc(C)cc3)S2(=O)=O)cc1`, the outcome is reported as “inactive”.
For `COc1ccc(CNC(=O)CN2c3ccc(C(C)C)cc3-c3ccccc3S2(=O)=O)cc1`, the outcome was “active”.
`Cc1ccc(S(=O)(=O)N2CCN(c3cc(-c4ccc(F)cc4)ncn3)CC2)cc1C` was tested, and the outcome was “inactive”.
With `O=C(Nc1ccccc1)c1cc2n(n1)CCN(Cc1cnc[nH]1)C2` the outcome was “inactive”.
`OCCCc1nc2ccccc2n1-c1ccc2[nH]ccc2c1` was tested, and the outcome was “inactive”.
In the case of `COc1ccc(CNC(=O)N2CCN(c3cc(-c4ccc(OC)cc4)ncn3)CC2)cc1`, the outcome is reported as “inactive”.
For `O=C(O)c1cccnc1CN1CCN(Cc2ccc3c(c2)OCO3)CC1`, the outcome was “inactive”.
For `CCc1ccc(CNC(=O)Cn2c(=O)c3cnc(-c4ccccc4)nc3n(C)c2=O)cc1`, the outcome was “inactive”.
For `COC(C)(C)Cn1ccnc1-c1ccc(Oc2ncccn2)cc1`, the outcome was “inactive”.
With `O=C(c1csc(S(=O)(=O)NCc2ccc(F)cc2)c1)N1CCCC1` the outcome was “inactive”.
With `CCOc1ccc(-c2nc(CSc3nc4c(c(=O)[nH]3)CCCC4)c(C)o2)cc1OC` the outcome was “inactive”.
With `Cc1ccc(-n2c(=O)n(C)c3c(C(N)=O)nc(-c4ccc(Cl)cc4)nc32)cc1C` the outcome was “inactive”.
For `CCOC(=O)Cn1c(=O)n(-c2ccc(C)c(C)c2)c2nc(-c3cccc(F)c3F)nc(C(N)=O)c21`, the outcome was “inactive”.
`COc1nc2c(cc1CNC(=O)c1ccncc1F)C(=O)N(C1CCCC1)C2` was tested, and the outcome was “inactive”.
For `Cc1ccc(Cn2c(CCNC(=O)Nc3cc(C)ccc3C)nc3cccnc32)cc1`, the outcome was “inactive”.
In the case of `O=C(O)CSc1nnc(C2CCCNC2)n1-c1cccc(Cl)c1` (centres undefined), the outcome is reported as “inactive”.
`CN1CCN(Cc2ccc(-n3cccn3)cc2)CC1C(=O)O` (centres undefined) was tested, and the outcome was “inactive”.
For `Cn1nc(-c2ccccc2)c(-c2ccccc2)c(C(=O)Nc2ccc(S(N)(=O)=O)cc2)c1=O`, the outcome was “inactive”.
With `CCOC1CCN(Cc2cc3cc4c(cc3[nH]c2=O)CCC4)CC1` the outcome was “inactive”.
With `CCOC(=O)N1CCC(NCc2ccccc2-n2ccnc2C)CC1` the outcome was “inactive”.
With `COc1ccc(CNc2nc3nc(CNc4ccc(C)c(Cl)c4)cc(=O)n3[nH]2)cc1` the outcome was “inactive”.
For `CCC1(CC)CN(C(=O)c2nnc(COC)o2)CCO1`, the outcome was “inactive”.
With `COc1ccccc1C(=O)Nc1ccccc1Sc1c(C)c(C)nc2nc(-c3ccccc3)nn12` the outcome was “inactive”.
`CCn1cc(CN2CCN(C)C3(CCN(C(=O)c4ccco4)CC3)C2)cn1` was tested, and the outcome was “inactive”.
For `COc1cccc2c1OCC(CN1CCC(O)(c3ccc(C)cn3)CC1)=C2`, the outcome was “inactive”.
In the case of `CCCN(CCC)C(=O)C1CCCN(c2ncnc3c2nc2n3CCCCC2)C1` (centres undefined), the outcome is reported as “inactive”.
With `Cc1cccc(NCc2cc(=O)n3[nH]c(-c4ccc(C(C)(C)C)cc4)nc3n2)c1` the outcome was “inactive”.
`CSC(C)(C)CC(C)NCC(=O)Nc1ccccc1C` (centres undefined) was tested, and the outcome was “inactive”.
With `COc1ccc(OC)c(Nc2nc(N(C)C)nc3c2cnn3-c2ccccc2)c1` the outcome was “inactive”.
`Cc1ccc(S(=O)(=O)N2CCN(c3cc(-c4cccc(F)c4)ncn3)CC2)cc1C` was tested, and the outcome was “inactive”.
`Cc1ccc(C)c(N2C(=O)N(Cc3cc(F)cc(F)c3)c3ccccc3S2(=O)=O)c1` was tested, and the outcome was “active”.
In the case of `Cc1nc(N2CCCCC2)ncc1C(=O)N1CCC2(CCN(C)C2)CC1`, the outcome is reported as “inactive”.
`CC(NC(=O)CCc1c[nH]c2ccccc12)c1cn2ncsc2n1` (centres undefined) was tested, and the outcome was “inactive”.
`Cc1ccsc1CN(CCO)C(=O)c1ccc2c(c1)CCCO2` was tested, and the outcome was “inactive”.
In the case of `C=CCOc1c(Cl)cc(C(=O)NCCc2cnc[nH]2)cc1Cl`, the outcome is reported as “inactive”.
`CC(C)NC(=O)C1CCC(Cn2c(=O)c3sccc3n(CC(=O)NCc3ccco3)c2=O)CC1` (centres undefined) was tested, and the outcome was “inactive”.
In the case of `CC(C)c1nc(CN(C)C(=O)c2cnn3ccn(C)c23)cs1`, the outcome is reported as “inactive”.
`CCc1c(C)nc2ncnn2c1Sc1ccc(NS(=O)(=O)c2cc(OC)ccc2OC)cc1` was tested, and the outcome was “inactive”.
`CCOC(=O)Cn1c(=O)n(-c2ccc(C)c(C)c2)c2nc(-c3ccccc3C)nc(C(N)=O)c21` was tested, and the outcome was “inactive”.
